Experiment [1] is described as follows: viability loss in pontine glioma line – cell-based, SU-DIPG-XIII, MIPE4.0, CellTiter-Glo, qHTS, dose response (AID 1347061; cut-off not given, nearly all actives have AC50 up to about 37 µM;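 further: cells exposed to compound for 48 hours before readout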). As to conditions: CellTiter-Glo ATP luminescence. (ATP-based viability assays read luminescence as a measure of living cells.)
The nature of experiment [2]: viability loss in pontine glioma line – cell-based, JHH-DIPG-1, MIPE4.0, CellTiter-Glo, qHTS, dose response (AID 1347062; cut-off not given, nearly all actives have AC50 up to about 27 µM;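 on AC50: cells exposed to compound for two days before readout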). The conditions noted are these: JHH-DIPG-1 viability, CellTiter-Glo ATP luminescence.
The nature of experiment [3]: growth inhibition of DIPG cells – cell-based, MIPE4.0 library, CellTiter-Glo luminescence, qHTS (AID 1347066; cut-off not given, nearly all actives have AC50 up to about 30 µM;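 further: cells exposed to compound for 48 hours before readout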). As to conditions: SU-DIPG-VI viability, CellTiter-Glo ATP luminescence.
Experiment [4] is described as follows: JHH-DIPG-1 glioma cell viability, MIPE5.0 library, CellTiter-Glo luminescence, qHTS (AID 1347067; cut-off not given, nearly all actives have AC50 up to about 26 µM;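 further: cells exposed to compound for 48 hours before readout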). The conditions noted are these: JHH-DIPG-1 glioma viability, CellTiter-Glo ATP luminescence.
A short description of experiment [5]: growth inhibition of DIPG cells – cell-based, MIPE5.0 library, qHTS (AID 1347068; cut-off not given, nearly all actives have IC50 up to about 30 µM;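 on IC50: cells exposed to compound for 48 hours before viability readout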). As to conditions: SU-DIPG-XXV viability.
Experiment [6] is described as follows: compounds altering HSF1 focus formation in cells – imaging, Selleck Cancer Library (AID 1347162; in the data active means plate-normalised HSF1 focus index below about 0.46). The conditions noted are these: human cells, HSF1 nuclear foci imaging, at 10 µM; SSMD: measured here: HSF1 foci SSMD mean; cell count: measured here: cell number; plate-normalised HSF1 focus index: stronger effect = lower value.
Experiment [7] in a line: viability loss in pontine glioma line – cell-based, SU-DIPG-XIII, MIPE5.0, CellTiter-Glo, qHTS, dose response (AID 1347064; cut-off not given, nearly all actives have AC50 up to about 23 µM;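 further: cells exposed to compound for 48 hours before the viability read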). As to conditions: CellTiter-Glo ATP luminescence.
A short description of experiment [8]: viability loss in pontine glioma line – cell-based, SU-DIPG-XXV, MIPE5.0, CellTiter-Glo, qHTS, dose response (AID 1347065; cut-off not given, nearly all actives have AC50 up to about 26 µM;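 further: cells exposed to compound for 48 hours before ATP readout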). The conditions noted are these: CellTiter-Glo ATP luminescence.
Experiment [9] can be described thus: viability loss with induced miR-34 in A549 – imaging, A549 dox-inducible miR-34, nuclei and caspase counts, primary screen (AID 1347080;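 active means compounds whose cell count with miR-34 switched on is under 0.7 times the count with it off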). The conditions noted are these: A549 miR-34 inducible, Hoechst nuclei count, 48 h.
Experiment [10] in a line: MELAS cybrid and Rieske KO viability enhancers – cell-based, MELAS cybrids, Rieske KO mouse fibroblasts, CellTiter-Glo, primary screen (AID 1508586;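 active means mean z-score across replicates of 1.96 or higher in either the MELAS or the Rieske mutant cell line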;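 further: z relative to plate mean and SD of compound and empty wells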). As to conditions: low glucose.
The nature of experiment [11]: drug combination growth inhibition, ovarian cancer – cell-based, oncology-focused library, rucaparib conditional, profiling panel (AID 1508598). As to conditions: patient-derived ovarian cancer cells, CellTiter-Glo viability, 144 h, stronger effect = lower value.
The mark [12] stands for this setting: stronger effect = lower value, cell number ratio, induced over uninduced.
[13] abbreviates: measured here: relative caspase fold change +Dox/-Dox.
Setting [14] is: measured here: total cells with miR-34 induction, stronger effect = lower value.
[15] abbreviates: measured here: total cells without miR-34 induction.
[16] abbreviates: MELAS cybrid survival, CellTiter-Glo 48 h, stronger effect = higher value.
[17] abbreviates: Rieske KO mouse fibroblast survival, CellTiter-Glo 72 h.

These results are taken from PubChem BioAssay.

Structures are written as SMILES. Where “and” joins values, the source holds several entries; their conditions need not be identical. Identical values can stand only once. Results filed as inconclusive are left out. Calls of active or inactive are those of the source.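 How the source made its calls, unless noted: active means normalized viability below 100% at a tested concentration; inactive means the rest.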

Turning to `CCCCn1c(=O)n(Cc2ccccc2F)c(=O)c2[nH]c(Cc3ccc(NC(C)=O)cc3)nc21`, the result in experiment [1], in [2], in [3], in experiment [4] and in experiment [5] was inactive. Also, the SSMD in [6] was determined as 3.98. In experiment [6], the cell count was 6960. Moreover, the plate-normalised HSF1 focus index in experiment [6] was 1.24 (inactive).
For the compound `CC(C)(C)C(=O)Oc1ccc2c(c1)nc(NC(=O)c1cccc([N+](=O)[O-])c1)n2CCCO`, the result in experiment [1], in [2], in experiment [3], in [4] and in [5] was inactive.
Consider `COc1cc(OC2CCN(C)CC2)ccc1Nc1ncc2c(n1)n(C1CCCC1)c(=O)n2C`, for which the AC50 – broadly, the concentration at which the activity in the assay is half-maximal – in experiment [1] was 16.6 µM (active); in experiment [2], 18.7 µM (active); in [7], 18.6 µM (active); in experiment [8] it was 13.2 µM (active); in [4], 14.8 µM (active). For the same compound, in experiment [5], the half-inhibitory concentration (IC50) (in general, the concentration that inhibits the measured activity by half) was 16.6 µM (active). Besides, the fold change was 0.984 (inactive) in experiment [9] (setting [12]) and 0.864 in [9] (setting [13]). The figures for the cell count in experiment [9] (setting [14]), in [9] (setting [15]) and in experiment [6] were 5400, 5490 and 7430, respectively. The compound also registered an SSMD in experiment [6] of 1.43. In addition, the plate-normalised HSF1 focus index in experiment [6] is 1.05 (inactive). For the same compound, the z-score in experiment [10] (setting [16]) is -0.255 (inactive); in experiment [10] (setting [17]), 0.614. The viability (in general, a read-out of living cells in per cent, often relative to untreated cells) in [11] (at 0.000305 µM, OCI-C5x cells, with rucaparib 10 µM, 100% = cells with rucaparib alone) was 107% (inactive); in experiment [11] (at 0.000305 µM, OCI-C5x cells, without rucaparib), 133% (inactive); in [11] (at 0.000305 µM, OCI-P5x cells, with rucaparib 20 µM, 100% = cells with rucaparib alone) it was 116% (inactive); in experiment [11] (at 0.000305 µM, OCI-P5x cells, without rucaparib), 112% (inactive); in experiment [11] (at 0.00122 µM, OCI-C5x cells, with rucaparib 10 µM, 100% = cells with rucaparib alone), 107% (inactive); in experiment [11] (at 0.00122 µM, OCI-C5x cells, without rucaparib), 125% (inactive). Moreover, the viability was 117% (inactive) in [11] (at 0.00122 µM, OCI-P5x cells, with rucaparib 20 µM, 100% = cells with rucaparib alone); 115% (inactive) in experiment [11] (at 0.00122 µM, OCI-P5x cells, without rucaparib); 107% (inactive) in [11] (at 0.00488 µM, OCI-C5x cells, with rucaparib 10 µM, 100% = cells with rucaparib alone); 120% (inactive) in experiment [11] (at 0.00488 µM, OCI-C5x cells, without rucaparib); 110% (inactive) in [11] (at 0.00488 µM, OCI-P5x cells, with rucaparib 20 µM, 100% = cells with rucaparib alone); 108% (inactive) in experiment [11] (at 0.00488 µM, OCI-P5x cells, without rucaparib). Besides, the viability was 105% (inactive) in experiment [11] (at 0.0195 µM, OCI-C5x cells, with rucaparib 10 µM, 100% = cells with rucaparib alone); 113% (inactive) in experiment [11] (at 0.0195 µM, OCI-C5x cells, without rucaparib); 112% (inactive) in experiment [11] (at 0.0195 µM, OCI-P5x cells, with rucaparib 20 µM, 100% = cells with rucaparib alone); 94% (active) in experiment [11] (at 0.0195 µM, OCI-P5x cells, without rucaparib); 96.6% (active) in [11] (at 0.0781 µM, OCI-C5x cells, with rucaparib 10 µM, 100% = cells with rucaparib alone); 120% (inactive) in experiment [11] (at 0.0781 µM, OCI-C5x cells, without rucaparib). The viability was 118% (inactive) in experiment [11] (at 0.0781 µM, OCI-P5x cells, with rucaparib 20 µM, 100% = cells with rucaparib alone); 110% (inactive) in experiment [11] (at 0.0781 µM, OCI-P5x cells, without rucaparib); 101% (inactive) in [11] (at 0.313 µM, OCI-C5x cells, with rucaparib 10 µM, 100% = cells with rucaparib alone); 124% (inactive) in [11] (at 0.313 µM, OCI-C5x cells, without rucaparib); 122% (inactive) in experiment [11] (at 0.313 µM, OCI-P5x cells, with rucaparib 20 µM, 100% = cells with rucaparib alone); 111% (inactive) in [11] (at 0.313 µM, OCI-P5x cells, without rucaparib). In addition, the viability was 48.8% (active) in experiment [11] (at 1.25 µM, OCI-C5x cells, with rucaparib 10 µM, 100% = cells with rucaparib alone); 115% (inactive) in experiment [11] (at 1.25 µM, OCI-C5x cells, without rucaparib); 106% (inactive) in experiment [11] (at 1.25 µM, OCI-P5x cells, with rucaparib 20 µM, 100% = cells with rucaparib alone); 64.7% (active) in experiment [11] (at 1.25 µM, OCI-P5x cells, without rucaparib); 46.3% (active) in experiment [11] (at 5 µM, OCI-C5x cells, with rucaparib 10 µM, 100% = cells with rucaparib alone); 115% (inactive) in experiment [11] (at 5 µM, OCI-C5x cells, without rucaparib). Besides, the viability in experiment [11] (at 5 µM, OCI-P5x cells, with rucaparib 20 µM, 100% = cells with rucaparib alone) is 76.9% (active); in experiment [11] (at 5 µM, OCI-P5x cells, without rucaparib), 28.1% (active).
For `COc1cc(N2CCN(C)CC2)ccc1Nc1nc(N)c(C(=O)c2c(Cl)cccc2Cl)s1`, the compound was classed as inactive in experiment [1], in [2] and in experiment [3].
With `c1ccc2c(Oc3nc(Nc4ccc(N5CCOCC5)cc4)c4ncn(C5CCCCC5)c4n3)cccc2c1`, the compound was called inactive in experiment [1], in [2], in [3] and in experiment [5]. For the same compound, the AC50 in experiment [4] is 13.2 µM (active). For the same compound, the fold change is 0.897 (inactive) and 0.992 (inactive) in experiment [9] (setting [12]); 0.721 and 0.438 in experiment [9] (setting [13]). The cell count was 5540 and 6870 in experiment [9] (setting [14]); 6180 and 6930 in experiment [9] (setting [15]). Also, the z-score in [10] (setting [16]) is -0.486 (inactive); in experiment [10] (setting [17]) it was 0.0671.
